# Measured values taken from PubChem BioAssay.
# Activity calls are given as the source filed them.
# What was measured:
# [1] = test system: Plasmodium falciparum Sir2 (PF13_0152, Sir2A); assay: pfSir2 binders on small-molecule microarrays, primary screen, biochemical, small-molecule microarray, 635 nm fluorescence (AID 1098); conditions: small-molecule microarray binding, fluorescence 635 nm; higher = more signal;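 note: score merges spot fluorescence intensity with its signal-to-noise ratio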
# [2] = small-molecule microarray binders of probe aDKK1, primary screen, biochemical, biotinylated probe, 635/667 nm fluorescence (AID 1099); conditions: higher = more signal;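 note: score merges 667nm spot fluorescence with signal to noise across triplicate slides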
# [3] = small-molecule microarray binders of probe aCHRDL2, primary screen, biochemical, biotinylated probe, 635/667 nm fluorescence (AID 1100); conditions: higher = more signal
# [4] = splicing luciferase reporter signal modulators, primary screen, spliceosome inhibition project, cell-based, HEK293, splice +/- reporter (AID 1101); conditions: luminescence, 24 h, higher = more signal, called active from +8 up or from −8 down;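 note: HEK293 cells carrying a splicing-competent luciferase reporter gene; test concentration not given here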
# [5] = target: Fibroblast growth factor 10 (Homo sapiens) (UniProt O15520); assay: FGF10 binders on small-molecule microarrays, primary screen, biochemical, small-molecule microarray, 635 nm fluorescence (AID 1102); conditions: FGF10 binding, fluorescence 635 nm, higher = more signal
# [6] = test system: glycogen synthase kinase-3 (GSK3A per assay name; protocol says GSK3B); assay: GSK3 binders on small-molecule microarrays, primary screen, biochemical, small-molecule microarray, 635 nm fluorescence, GSK3A (AID 1103); conditions: small-molecule microarray binding, fluorescence 635 nm; higher = more signal; note: the record names both GSK3A and GSK3B
# [7] = target: Epidermal growth factor receptor (Homo sapiens) (UniProt P00533); assay: EGFR binders on small-molecule microarrays, primary screen, biochemical, small-molecule microarray, 635 nm fluorescence (AID 1104); conditions: EGFR binding, higher = more signal;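 note: score merges 667 nm emission intensity with spot signal to noise over triplicate slides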
# [8] = target: Follistatin-related protein 3 (Homo sapiens) (UniProt O95633); assay: FSTL3 binders on small-molecule microarrays, primary screen, biochemical, small-molecule microarray, 635 nm fluorescence (AID 1105); conditions: FSTL3 binding, higher = more signal;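 note: score merges emission near 667 nm and signal to noise per printed spot across three slides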
# [9] = target: Dickkopf-related protein 1 (Homo sapiens) (UniProt O94907); assay: DKK1 binders on small-molecule microarrays, primary screen, biochemical, small-molecule microarray, 635 nm fluorescence scan (AID 1106); conditions: DKK1 binding, higher = more signal;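 note: score merges emission near 667 nm with signal to noise over three replicate slides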
# [10] = test system: Inhibin beta A chain (activin A); assay: INHBA (activin A) binders on microarrays, primary screen, biochemical, small-molecule microarray, 635 nm fluorescence scan (AID 1107); conditions: small-molecule microarray binding, higher = more signal;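 note: mouse activin A protein probed at 4.33 µg/mL on printed slides; score merges bound-protein fluorescence near 667 nm with spot signal-to-noise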
# [11] = test system: Human papillomavirus type 1a protein E7 (residues 44-93); assay: HPV1a E7 fragment binders on microarrays, primary screen, biochemical, small-molecule microarray, residues 44-93, 635 nm fluorescence (AID 1108); conditions: small-molecule microarray binding, fluorescence 635 nm; higher = more signal;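 note: E7 fragment applied at 1 µg/mL in TBST for 1 h at 4 C; score combines spot fluorescence with its signal to noise ratio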
# [12] = modulators of HCV replicon luciferase signal, primary screen, HCV replication inhibitor project, Huh7 cells, luciferase reporter (AID 1109); conditions: 48 h, higher = more signal;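 note: huh7 hepatoma cells harbouring a luciferase neomycin HCV replicon reporter; luciferase luminescence as measure of HCV replicon replication; test concentration not given here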
# [13] = target: Left-right determination factor 2 (Homo sapiens) (UniProt O00292); assay: LEFTY2 binders on small-molecule microarrays, primary screen, biochemical, small-molecule microarray, 635 nm fluorescence scan (AID 1110); conditions: LEFTY2 binding, higher = more signal
# [14] = target: Calmodulin-1 (Homo sapiens) (UniProt P0DP23); assay: CALM1 binders on microarrays, EGTA buffer, profiling panel, biochemical, small-molecule microarray, Cy5-labelled CALM1 (AID 1111); conditions: Cy5-CALM1 binding fluorescence, higher = more signal;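 note: labelled calmodulin applied in Tris saline Tween buffer holding calcium plus EGTA and DTT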
# [15] = target: Calmodulin-1 (Homo sapiens) (UniProt P0DP23); assay: calcium-bound CALM1 binders on microarrays, profiling panel, artefact control for SMM control-protein annotation, biochemical, small-molecule microarray, Cy5-labelled CALM1, plus calcium (AID 1112); conditions: Cy5-CALM1 binding fluorescence, higher = more signal;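 note: score merges spot fluorescence with signal to noise from triplicate slides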
# [16] = small-molecule microarray binders of probe aWnt5a, primary screen, biochemical, biotinylated probe, 635/667 nm fluorescence (AID 1113); conditions: higher = more signal;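 note: score merges 667 nm fluorescence intensity with signal-to-noise per printed feature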
# [17] = small-molecule microarray binders of probe aShh, primary screen, biochemical, biotinylated probe, 635/667 nm fluorescence (AID 1114); conditions: higher = more signal;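 note: probe is biotin-labelled aShh protein from a stem cell growth factor screen; measures binding of labelled protein to compounds printed on the slide; score merges feature fluorescence at 667 nm with signal-to-noise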
# [18] = small-molecule microarray binders of probe aNog, primary screen, biochemical, biotinylated probe, 635/667 nm fluorescence (AID 1115); conditions: higher = more signal;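 note: probe is biotinylated aNog protein used at 0.15 µg/mL for 1 h at 4 C; z-score combines 667 nm fluorescence of each spot with its signal to noise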
# [19] = target: Torsin-1A-interacting protein 1 (Homo sapiens) (UniProt Q5JTV8); assay: LAP1 binders from COS7 cell lysate, primary screen, small-molecule microarray, 635/667 nm fluorescence (AID 1116); conditions: COS7-hLAP1 lysate binding, 635 nm fluorescence, higher = more signal
# [20] = target: Alpha-bungarotoxin (Bungarus multicinctus) (UniProt P60615); assay: alpha-bungarotoxin binders on microarray, profiling panel, artefact control for SMM control protein annotation, biochemical, small-molecule microarray, Alexa647 label, 635/667 nm fluorescence (AID 1117); conditions: alpha-BTX-A647 binding fluorescence, higher = more signal
# Sequence of Alpha-bungarotoxin (Bungarus multicinctus) (P60615 whole entry, looked up): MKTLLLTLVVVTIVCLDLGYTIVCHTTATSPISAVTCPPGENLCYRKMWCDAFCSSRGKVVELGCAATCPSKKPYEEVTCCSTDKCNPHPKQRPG
# Sequence of Left-right determination factor 2 (Homo sapiens) (O00292 whole entry, looked up): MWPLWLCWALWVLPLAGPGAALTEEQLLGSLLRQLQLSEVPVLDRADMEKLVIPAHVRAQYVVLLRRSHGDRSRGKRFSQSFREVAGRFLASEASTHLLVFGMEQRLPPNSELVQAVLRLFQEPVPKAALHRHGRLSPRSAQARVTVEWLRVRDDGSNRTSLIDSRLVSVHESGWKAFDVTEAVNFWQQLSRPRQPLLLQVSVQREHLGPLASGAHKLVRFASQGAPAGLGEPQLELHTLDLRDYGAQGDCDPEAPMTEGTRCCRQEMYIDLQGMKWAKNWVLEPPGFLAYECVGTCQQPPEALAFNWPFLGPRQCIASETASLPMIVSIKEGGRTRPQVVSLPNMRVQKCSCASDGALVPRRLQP
# Sequence of Torsin-1A-interacting protein 1 (Homo sapiens) (Q5JTV8 whole entry, looked up): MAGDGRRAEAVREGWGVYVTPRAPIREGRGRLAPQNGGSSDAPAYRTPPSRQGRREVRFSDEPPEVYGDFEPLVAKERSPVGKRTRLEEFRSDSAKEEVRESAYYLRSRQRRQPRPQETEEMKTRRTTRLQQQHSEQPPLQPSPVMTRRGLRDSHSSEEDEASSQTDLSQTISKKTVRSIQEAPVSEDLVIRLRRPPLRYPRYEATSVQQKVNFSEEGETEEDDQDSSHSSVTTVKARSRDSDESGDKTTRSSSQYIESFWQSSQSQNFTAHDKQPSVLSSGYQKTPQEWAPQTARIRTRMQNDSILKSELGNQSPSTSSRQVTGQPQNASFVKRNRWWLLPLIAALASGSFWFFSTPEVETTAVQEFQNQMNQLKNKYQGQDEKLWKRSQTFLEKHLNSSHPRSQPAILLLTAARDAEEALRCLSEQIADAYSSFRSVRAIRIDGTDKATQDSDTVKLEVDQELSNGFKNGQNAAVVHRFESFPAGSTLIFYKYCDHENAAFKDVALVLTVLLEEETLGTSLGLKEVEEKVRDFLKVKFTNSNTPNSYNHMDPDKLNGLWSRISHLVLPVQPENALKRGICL
# Sequence of Fibroblast growth factor 10 (Homo sapiens) (O15520 whole entry, looked up): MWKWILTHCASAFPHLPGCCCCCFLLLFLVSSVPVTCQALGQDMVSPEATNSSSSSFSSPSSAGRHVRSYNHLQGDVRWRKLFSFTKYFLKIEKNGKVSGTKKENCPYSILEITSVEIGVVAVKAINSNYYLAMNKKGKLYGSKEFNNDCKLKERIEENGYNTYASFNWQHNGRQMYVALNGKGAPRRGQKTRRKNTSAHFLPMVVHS
# Sequence of Dickkopf-related protein 1 (Homo sapiens) (O94907 whole entry, looked up): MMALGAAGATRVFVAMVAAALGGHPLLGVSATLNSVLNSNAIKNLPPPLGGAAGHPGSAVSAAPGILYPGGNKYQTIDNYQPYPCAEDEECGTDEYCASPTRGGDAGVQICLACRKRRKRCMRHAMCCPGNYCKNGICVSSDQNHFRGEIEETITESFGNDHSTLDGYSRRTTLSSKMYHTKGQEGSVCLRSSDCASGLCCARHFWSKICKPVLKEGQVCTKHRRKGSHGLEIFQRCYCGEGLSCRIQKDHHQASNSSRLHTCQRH
# Sequence of Follistatin-related protein 3 (Homo sapiens) (O95633 whole entry, looked up): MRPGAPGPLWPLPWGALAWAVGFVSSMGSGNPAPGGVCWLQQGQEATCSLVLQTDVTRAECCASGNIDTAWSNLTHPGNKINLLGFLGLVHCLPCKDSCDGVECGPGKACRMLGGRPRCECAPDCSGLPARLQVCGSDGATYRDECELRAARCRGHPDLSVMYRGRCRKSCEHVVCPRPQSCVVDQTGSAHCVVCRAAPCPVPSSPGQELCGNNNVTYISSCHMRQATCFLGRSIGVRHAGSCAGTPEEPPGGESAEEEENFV
# Sequence of Epidermal growth factor receptor (Homo sapiens) (P00533 whole entry, looked up): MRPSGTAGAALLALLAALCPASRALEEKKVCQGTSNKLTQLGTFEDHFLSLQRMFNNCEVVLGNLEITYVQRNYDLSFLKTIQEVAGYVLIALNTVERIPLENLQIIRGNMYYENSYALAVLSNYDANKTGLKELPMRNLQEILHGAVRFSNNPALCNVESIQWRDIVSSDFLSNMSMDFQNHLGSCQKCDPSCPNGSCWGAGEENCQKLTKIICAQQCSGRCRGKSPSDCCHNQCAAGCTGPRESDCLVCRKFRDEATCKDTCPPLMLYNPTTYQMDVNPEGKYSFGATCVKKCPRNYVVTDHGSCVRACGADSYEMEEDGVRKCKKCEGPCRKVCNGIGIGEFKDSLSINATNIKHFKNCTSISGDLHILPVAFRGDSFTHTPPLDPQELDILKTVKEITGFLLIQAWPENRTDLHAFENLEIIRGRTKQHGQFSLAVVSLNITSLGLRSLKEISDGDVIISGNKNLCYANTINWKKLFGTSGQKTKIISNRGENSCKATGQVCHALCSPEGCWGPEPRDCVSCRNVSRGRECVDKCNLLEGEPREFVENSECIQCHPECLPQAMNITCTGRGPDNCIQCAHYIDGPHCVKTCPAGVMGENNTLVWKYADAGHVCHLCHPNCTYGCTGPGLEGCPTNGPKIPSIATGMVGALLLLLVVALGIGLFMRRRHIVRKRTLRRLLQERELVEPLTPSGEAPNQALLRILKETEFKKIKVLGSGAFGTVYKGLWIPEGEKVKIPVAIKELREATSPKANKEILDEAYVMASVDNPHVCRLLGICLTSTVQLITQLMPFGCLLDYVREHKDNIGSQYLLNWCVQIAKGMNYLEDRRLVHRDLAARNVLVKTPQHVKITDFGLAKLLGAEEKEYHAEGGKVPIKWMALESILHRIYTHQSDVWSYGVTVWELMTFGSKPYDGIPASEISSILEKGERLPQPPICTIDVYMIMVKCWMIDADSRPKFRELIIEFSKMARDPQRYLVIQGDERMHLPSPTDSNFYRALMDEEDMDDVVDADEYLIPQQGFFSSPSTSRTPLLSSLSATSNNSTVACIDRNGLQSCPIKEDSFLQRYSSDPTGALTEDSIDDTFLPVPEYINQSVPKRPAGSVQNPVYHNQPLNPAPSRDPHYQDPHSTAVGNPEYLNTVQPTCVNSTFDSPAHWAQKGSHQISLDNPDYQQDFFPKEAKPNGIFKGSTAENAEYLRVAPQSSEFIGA
SMILES,composite z-score [1],composite z-score [2],composite z-score [3],z-score [4],composite z-score [5],composite z-score [6],composite z-score [7],composite z-score [8],composite z-score [9],composite z-score [10],composite z-score [11],z-score [12],composite z-score [13],composite z-score [14],composite z-score [15],composite z-score [16],composite z-score [17],composite z-score [18],composite z-score [19],composite z-score [20]
C=CCNC(=O)[C@@H]1[C@H]2C(=O)O[C@H](c3ccccc3)[C@H](c3ccccc3)N2[C@H](c2ccc(O)cc2)[C@@]12C(=O)Nc1ccc(C#CC3=CCCCC3)cc12,1.6,0.582,-0.228,-0.258 (inactive),1.24,0.887,0.494,0.79,0.626,0.406,1.44,-2.61,0.385,1.1,0.683,0.171,1.85,2.03,1.58,1.9
O=C1C2C=CC(C(O)c3ccccn3)N(Nc3ccc([N+](=O)[O-])cc3)C2C(=O)N1c1ccccc1 (stereo not given),1.42,1.01,0.891,0.981 (inactive),0.37,0.377,0.0711,0.55,-0.189,0.522,0.0529,-0.35,0.335,2.02,0.897,-0.0799,0.184,0.479,0.958,1.11
COCCOC(=O)N1C(=O)[C@@]2(c3cc(C#CCNC(N)=O)ccc31)[C@H](c1ccc(O)cc1)N1[C@H](c3ccccc3)[C@H](c3ccccc3)OC(=O)[C@H]1[C@@H]2C(=O)N1CCc2cc(OC)c(OC)cc2C1,0.391,0.206,0.493,-1.41 (inactive),1.19,-0.447,0.292,1.2,0.372,0.899,1.31,-0.281,0.266,0.111,0.118,0.586,-0.167,-0.25,0.712,0.857
CCOC(=O)C[C@H]1[C@H](OC(=O)c2ccc(-c3ccccc3)cc2)[C@@H](NC(=O)c2ccc(-c3ccccc3)cc2)c2cc(OCCCO)ccc2N1C(=O)c1ccccc1,0.518,0.685,0.365,0.594 (inactive),0.79,0.477,0.101,0.719,0.69,-0.12,1.01,-1.22,0.71,1.1,0.912,-0.0721,0.0278,0.412,0.322,1.14
COCCOC(=O)N1C(=O)[C@@]2(c3cc(C#CCC(C(=O)OC)C(=O)OC)ccc31)[C@H](C(N)=O)[C@H]1C(=O)O[C@H](c3ccccc3)[C@H](c3ccccc3)N1[C@@H]2c1ccccc1OCCO,0.997,-0.202,-0.129,-1.32 (inactive),1.37,1.31,0.958,1.09,0.47,0.486,1.31,-3.36,0.584,1.44,0.308,0.0297,-0.182,-0.263,0.146,0.899
